Results taken from PubChem BioAssay (EPA / NIEHS).
Where a structure was tested more than once in an assay, its records may differ in their call. Calls of active or inactive are those of the source. How the source made its calls: active means hit-call score of the fitted dose curve at least 0.9, where 1 is the maximum; inactive means score below 0.9.

Columns and labels:
[1] = read-out: Macrophage colony-stimulating factor (MCSF), CSF1 (gene 1435); assay: BSK_hDFCGF_MCSF: BioMAP Diversity Plus: hDFCGF Assay for Macrophage colony-stimulating factor (MCSF) Biomarker Activity (AID 2283060); settings: primary human foreskin fibroblasts; actives raise or lower the signal
Outline: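 M-CSF levels, determined by ELISA, are taken at 24 h after dosing human skin fibroblasts. Responses in either direction are fitted with DMSO serving as the baseline.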

[2] = BSK_hDFCGF_SRB: Viability Assessment in the BioMAP Diversity Plus: hDFCGF Assay (AID 2283061); settings: primary human foreskin fibroblasts;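 further: cells exposed to compound for 24 h before the read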
Outline: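 Cells were dosed with test chemical, cultured 24 h, fixed with 10% TCA, then stained with 0.1% SRB and read at 560 nm. The fibroblasts were human foreskin primary cells, and DMSO served as baseline.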

[3] = read-out: TIMP metallopeptidase inhibitor 1 (TIMP1), TIMP1 (gene 7076); assay: BSK_hDFCGF_TIMP1: BioMAP Diversity Plus: hDFCGF Assay for TIMP metallopeptidase inhibitor 1 (TIMP1) Biomarker Activity (AID 2283062); settings: primary human foreskin fibroblasts; actives raise or lower the signal
Outline: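 Fibroblasts from human foreskin are treated with test chemical and harvested at 24 h. TIMP-1 is quantified by ELISA, and gain or loss of signal is scored against DMSO.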

[4] = read-out: Monokine induced gamma interferon (MIG), CXCL9 (gene 4283); assay: BSK_hDFCGF_MIG: BioMAP Diversity Plus: hDFCGF Assay for Monokine induced gamma interferon (MIG) Biomarker Activity (AID 2283063); settings: primary human foreskin fibroblasts; actives raise or lower the signal
Outline: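 MIG signal, determined by ELISA, reflects 24 h chemical exposure of human skin primary fibroblasts. DMSO serves as negative control and baseline.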

[5] = read-out: Matrix Metallopeptidase 1 (MMP1), MMP1 (gene 4312); assay: BSK_hDFCGF_MMP1: BioMAP Diversity Plus: hDFCGF Assay for Matrix Metallopeptidase 1 (MMP1) Biomarker Activity (AID 2283064); settings: primary human foreskin fibroblasts; actives raise or lower the signal
Outline: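 Primary human foreskin fibroblasts in the hDFCGF system were dosed with test chemical, and MMP1 was measured by ELISA 24 h later. Values come from bidirectional curve fitting against the DMSO baseline.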

[6] = read-out: Vascular cell adhesion molecule 1 (VCAM1), VCAM1 (gene 7412); assay: BSK_hDFCGF_VCAM1: BioMAP Diversity Plus: hDFCGF Assay for Vascular cell adhesion molecule 1 (VCAM1) Biomarker Activity (AID 2283065); settings: primary human foreskin fibroblasts; actives raise or lower the signal;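 on AC50: VCAM-1 protein level quantified by ELISA after 24 h chemical exposure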
Outline: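 Cells are dosed, cultured for 24 h, then VCAM-1 is quantified by ELISA; signal increases and decreases are both fitted relative to DMSO.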

[7] = read-out: Plasminogen activator inhibitor-1 (PAI1), SERPINE1 (gene 5054); assay: BSK_hDFCGF_PAI1: BioMAP Diversity Plus: hDFCGF Assay for Plasminogen activator inhibitor-1 (PAI1) Biomarker Activity (AID 2283066); settings: primary human foreskin fibroblasts; actives raise or lower the signal
Outline: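 Human foreskin fibroblasts in the hDFCGF system were dosed with compound for 24 h; PAI-1 was quantified by ELISA. Bidirectional curve fitting used DMSO as negative control and baseline.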

[8] = read-out: Interferon-gamma inducible Protein 10 (IP10), CXCL10 (gene 3627); assay: BSK_KF3CT_IP10: BioMAP Diversity Plus: KF3CT Assay for Interferon-gamma inducible Protein 10 (IP10) Biomarker Activity (AID 2283068); settings: primary human keratinocytes with fibroblasts; actives raise or lower the signal
Outline: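 ELISA read-out of IP-10 after 24 h chemical dosing of human skin primary co-culture (keratinocytes, foreskin fibroblasts). Gain or loss of signal relative to DMSO, bidirectional curve fit.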

[9] = BSK_KF3CT_SRB: Viability Assessment in the BioMAP Diversity Plus: KF3CT Assay (AID 2283069); settings: primary human keratinocytes with fibroblasts
Outline: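 Human primary keratinocyte plus foreskin fibroblast co-culture exposed to chemicals for 24 h. Total protein measured by 0.1% sulforhodamine B staining after 10% TCA fixation, read at 560 nm; bidirectional fitting versus DMSO baseline.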

[10] = read-out: Interleukin-1 alpha (IL1a), IL1A (gene 3552); assay: BSK_KF3CT_IL1a: BioMAP Diversity Plus: KF3CT Assay for Interleukin-1 alpha (IL1a) Biomarker Activity (AID 2283070); settings: primary human keratinocytes with fibroblasts; actives raise or lower the signal
Outline: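 Human keratinocyte plus foreskin fibroblast primary co-culture, sampled 24 h after chemical dosing. IL-1a measured by ELISA; responses fitted bidirectionally against DMSO baseline (negative control), so gain or loss of signal both count.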

[11] = read-out: TIMP metallopeptidase inhibitor 2 (TIMP2), TIMP2 (gene 7077); assay: BSK_KF3CT_TIMP2: BioMAP Diversity Plus: KF3CT Assay for TIMP metallopeptidase inhibitor 2 (TIMP2) Biomarker Activity (AID 2283071); settings: primary human keratinocytes with fibroblasts; actives raise or lower the signal
Outline: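 Human primary keratinocyte/foreskin fibroblast co-culture dosed with chemical and sampled at 24 h. TIMP-2 levels quantified by ELISA; bidirectional fitting against DMSO negative control as baseline.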

[12] = read-out: Transforming growth factor beta 1 (TGFb1), TGFB1 (gene 7040); assay: BSK_KF3CT_TGFb1: BioMAP Diversity Plus: KF3CT Assay for Transforming growth factor beta 1 (TGFb1) Biomarker Activity (AID 2283072); settings: primary human keratinocytes with fibroblasts; actives raise or lower the signal
Outline: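 Human keratinocyte plus foreskin fibroblast primary co-culture, dosed with chemical for 24 h. TGF-b1 quantified by ELISA. Activity fitted bidirectionally against DMSO negative control as baseline.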

[13] = read-out: C-C motif chemokine 2 (Homo sapiens) (UniProt P13500); assay: BSK_KF3CT_MCP1: BioMAP Diversity Plus: KF3CT Assay for Monocyte Chemoattractant Protein 1 (MCP1/CCL2) Biomarker Activity (AID 2283073); settings: primary human keratinocytes with fibroblasts; actives raise or lower the signal
Outline: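 Keratinocytes and foreskin fibroblasts were co-cultured, dosed with chemical, and sampled 24 h later. MCP-1 was quantified by ELISA, and the endpoint was analyzed with bidirectional fitting using DMSO as negative control.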

[14] = read-out: Matrix Metallopeptidase 9 (MMP9), MMP9 (gene 4318); assay: BSK_KF3CT_MMP9: BioMAP Diversity Plus: KF3CT Assay for Matrix Metallopeptidase 9 (MMP9) Biomarker Activity (AID 2283074); settings: primary human keratinocytes with fibroblasts; actives raise or lower the signal;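 on AC50: MMP9 protein level quantified by ELISA in the co-culture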
Outline: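 Keratinocyte plus foreskin fibroblast human primary skin co-culture was dosed with chemical and MMP-9 was quantified by ELISA 24 h later. Bidirectional curve fitting used DMSO as negative control and activity baseline.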

[15] = read-out: urokinase plasminogen activator (uPA), PLAU (gene 5328); assay: BSK_KF3CT_uPA: BioMAP Diversity Plus: KF3CT Assay for urokinase plasminogen activator (uPA) Biomarker Activity (AID 2283075); settings: primary human keratinocytes with fibroblasts; actives raise or lower the signal
Outline: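 Human keratinocyte plus foreskin fibroblast primary co-culture exposed to chemical for 24 h. uPA levels were quantified by ELISA, and activity was fitted bidirectionally against a DMSO negative-control baseline.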

CD40, CD40 (gene 958) = assay: BSK_LPS_CD40: BioMAP Diversity Plus: LPS Assay for CD40 Biomarker Activity (AID 2283076); settings: primary human HUVEC with PBMC; actives raise or lower the signal
Outline: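 CD40 signal, measured by ELISA, is fitted in both directions relative to DMSO vehicle. The system is an LPS-driven human vascular primary co-culture of endothelial cells and PBMC, sampled 24 h after compound addition.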

[16] = read-out: Interleukin-8 (IL8), CXCL8 (gene 3576); assay: BSK_LPS_IL8: BioMAP Diversity Plus: LPS Assay for Interleukin-8 (IL8) Biomarker Activity (AID 2283078); settings: primary human HUVEC with PBMC; actives raise or lower the signal
Outline: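 Endothelial cells and PBMC from human donors are co-cultured, treated with chemicals and LPS, then assayed for IL-8 by ELISA after 24 h. Parallel SRB staining (0.1% SRB after 10% TCA fixation, 560 nm) flags cytotoxicity.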

[17] = BSK_LPS_SRB: Viability Assessment in the BioMAP Diversity Plus: LPS Assay (AID 2283079); settings: primary human HUVEC with PBMC;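 further: total protein by sulforhodamine B absorbance as a cytotoxicity measure; measured one day after compound addition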
Outline: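 Overt cytotoxicity was gauged by sulforhodamine B total-protein staining in a primary human vascular endothelial and mononuclear cell co-culture 24 h post-dosing. Activity was fitted in both directions relative to DMSO.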

[18] = read-out: Intercellular Adhesion Molecule 1 (ICAM1), ICAM1 (gene 3383); assay: BSK_KF3CT_ICAM1: BioMAP Diversity Plus: KF3CT Assay for Intercellular Adhesion Molecule 1 (ICAM1) Biomarker Activity (AID 2283067); settings: primary human keratinocytes with fibroblasts; actives raise or lower the signal
Outline: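 Dose the keratinocyte/fibroblast co-culture, wait 24 h, measure ICAM-1 by ELISA, then fit increases or decreases against DMSO. Cytotoxicity is checked in parallel cultures by SRB total-protein staining.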

[19] = read-out: E-selectin (Homo sapiens) (UniProt P16581); assay: BSK_LPS_Eselectin: BioMAP Diversity Plus: LPS Assay for Eselectin Biomarker Activity (AID 2283077); settings: primary human HUVEC with PBMC; actives raise or lower the signal
Outline: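 Signal of E-selectin, detected by ELISA, served as the endpoint; cells were umbilical vein endothelium with PBMC, read 24 h after treatment. DMSO defined baseline, and both increases and decreases were fitted.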

Measured: AC50

Sequence of E-selectin (Homo sapiens) (P16581 whole entry, looked up): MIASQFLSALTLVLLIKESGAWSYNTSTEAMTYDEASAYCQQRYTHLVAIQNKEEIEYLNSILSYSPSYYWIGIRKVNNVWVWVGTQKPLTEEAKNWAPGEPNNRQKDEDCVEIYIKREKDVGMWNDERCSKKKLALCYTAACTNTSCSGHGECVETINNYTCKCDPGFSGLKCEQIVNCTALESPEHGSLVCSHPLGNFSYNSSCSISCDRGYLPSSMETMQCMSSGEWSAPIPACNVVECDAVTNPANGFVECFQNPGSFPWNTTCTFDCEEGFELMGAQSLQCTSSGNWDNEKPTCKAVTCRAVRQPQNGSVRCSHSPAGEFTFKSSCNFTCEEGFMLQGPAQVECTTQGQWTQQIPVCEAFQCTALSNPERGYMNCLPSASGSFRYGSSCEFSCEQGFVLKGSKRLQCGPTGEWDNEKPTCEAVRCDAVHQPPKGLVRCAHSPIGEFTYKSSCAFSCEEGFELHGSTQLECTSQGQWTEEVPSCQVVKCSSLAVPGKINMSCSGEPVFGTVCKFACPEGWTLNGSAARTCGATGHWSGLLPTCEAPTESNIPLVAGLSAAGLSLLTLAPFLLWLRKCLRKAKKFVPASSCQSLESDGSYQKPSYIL

CCCSP(=O)(OCC)Oc1ccc(Br)cc1Cl (stereo not given)
active: [1] 17.4 µM | [6] 27.7 µM | [9] 22.7 µM | [16] 30.2 µM
not listed: [18] | [19]
inactive: all other assays above

CCOP(=S)(OCC)Oc1ccc([N+](=O)[O-])cc1
active: [1] 9.79 µM | [6] 20 µM | [7] 20 µM | [8] 32.7 µM | CD40, CD40 (gene 958) 16.7 µM
not listed: [19]
inactive: all other assays above

CCC(CC)Nc1c([N+](=O)[O-])cc(C)c(C)c1[N+](=O)[O-]
active: [1] 13.5 µM | [4] 11.8 µM | [5] 6.93 µM | [6] 11.9 µM | [8] 13.8 µM | [14] 8.34 µM | CD40, CD40 (gene 958) 20 µM | [19] 16.8 µM | [16] 18 µM | [17] 20 µM
inactive: [2] | [3] | [7] | [18] | [9] | [10] | [11] | [12] | [13] | [15]

CCCOCC(=Nc1ccc(Cl)cc1C(F)(F)F)n1ccnc1
active: [1] 24.3 µM | [2] 30.4 µM | [3] 32 µM | [5] 33.2 µM | [6] 27.9 µM | [7] 26.3 µM | [18] 29.7 µM | [8] 29.1 µM | [9] 32.7 µM | [10] 36.4 µM | [11] 31.7 µM | [12] 31.1 µM | [13] 31.3 µM | [14] 28 µM | [15] 33.2 µM | CD40, CD40 (gene 958) 22.3 µM | [19] 16.2 µM | [16] 32.5 µM | [17] 31.4 µM

CN(C)[C@@H]1C(=O)C(C(N)=O)=C(O)[C@@]2(O)C(=O)C3=C(O)c4c(O)cccc4[C@@](C)(O)[C@H]3[C@H](O)[C@@H]12
active: [1] 23.3 µM | [6] 28.6 µM
inactive: [1] | [2] | [3] | [5] | [6] | [7] | [18] | [8] | [9] | [10] | [11] | [12] | [13] | [14] | [15] | CD40, CD40 (gene 958) | [16] | [17]

CSC1=N[C@@](C)(c2ccccc2)C(=O)N1Nc1ccccc1
active: [14] 29.9 µM | [19] 10.6 µM | [16] 1.7 µM | [17] 20 µM
not listed: [18]
inactive: all other assays above
